# What was measured:
# Test in all cases: DAPPL (digital affinity profiling via proximity ligation, sequencing); 10 mM Tris-HCl pH 7.5, 50 mM NaCl, 1 mM DTT, 4% glycerol, room temperature, 30 min; GST-TFs on glutathione beads, 16-mer random dsDNA library, 0.1% formaldehyde crosslink after washing; high values mean tight binding
# FEV = molecular target: T1, FEV (Homo sapiens, UniProt Q99581 1-238); conditions: protein: recombinant; tags: N-terminal GST; dsDNA, one strand shown
# T1 sequence: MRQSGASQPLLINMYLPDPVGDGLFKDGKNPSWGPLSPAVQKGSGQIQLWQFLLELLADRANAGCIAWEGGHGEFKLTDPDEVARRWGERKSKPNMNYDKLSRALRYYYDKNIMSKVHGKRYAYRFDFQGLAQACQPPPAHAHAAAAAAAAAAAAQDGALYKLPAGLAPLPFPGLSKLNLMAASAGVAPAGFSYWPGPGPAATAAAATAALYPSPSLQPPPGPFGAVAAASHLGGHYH
# In short: (§1)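 Human transcription factors were made in yeast as GST fusions, captured on glutathione beads and barcoded with DNA. With a tag-only sample included, the pool was incubated with 200 nmole of a random double-stranded 16-mer DNA library in Tris/NaCl/DTT/glycerol buffer at room temperature for 30 min, then crosslinked with 0.1% formaldehyde after washing, ligated by proximity, amplified and sequenced. For binding signal, each hexamer's read frequency for a factor is divided by its frequency for the tag-only sample.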
# ETV5 = ETV5 (Homo sapiens, UniProt P41161 1-510); conditions: protein: recombinant; tags: N-terminal GST; dsDNA, one strand shown
# Sequence of ETV5 (P41161 whole entry): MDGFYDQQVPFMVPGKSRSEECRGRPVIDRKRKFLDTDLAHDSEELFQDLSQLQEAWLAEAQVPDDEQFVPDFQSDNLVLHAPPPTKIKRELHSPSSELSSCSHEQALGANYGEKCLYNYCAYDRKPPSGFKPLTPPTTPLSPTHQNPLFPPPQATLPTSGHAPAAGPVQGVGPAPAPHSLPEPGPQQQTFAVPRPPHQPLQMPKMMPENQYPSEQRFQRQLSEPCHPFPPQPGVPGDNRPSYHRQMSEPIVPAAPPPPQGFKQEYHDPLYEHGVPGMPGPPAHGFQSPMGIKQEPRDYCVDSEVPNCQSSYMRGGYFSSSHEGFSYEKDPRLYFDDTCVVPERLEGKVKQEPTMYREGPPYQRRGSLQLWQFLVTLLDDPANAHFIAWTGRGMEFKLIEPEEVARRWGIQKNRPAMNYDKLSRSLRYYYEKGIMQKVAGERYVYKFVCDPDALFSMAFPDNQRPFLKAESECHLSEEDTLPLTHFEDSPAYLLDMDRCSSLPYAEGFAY
# In short: as §1
# HSF1 = HSF1 (Homo sapiens, UniProt Q00613 1-529); conditions: protein: recombinant; tags: N-terminal GST; chain copies: 3; dsDNA, one strand shown
# Sequence of HSF1 (Q00613 whole entry): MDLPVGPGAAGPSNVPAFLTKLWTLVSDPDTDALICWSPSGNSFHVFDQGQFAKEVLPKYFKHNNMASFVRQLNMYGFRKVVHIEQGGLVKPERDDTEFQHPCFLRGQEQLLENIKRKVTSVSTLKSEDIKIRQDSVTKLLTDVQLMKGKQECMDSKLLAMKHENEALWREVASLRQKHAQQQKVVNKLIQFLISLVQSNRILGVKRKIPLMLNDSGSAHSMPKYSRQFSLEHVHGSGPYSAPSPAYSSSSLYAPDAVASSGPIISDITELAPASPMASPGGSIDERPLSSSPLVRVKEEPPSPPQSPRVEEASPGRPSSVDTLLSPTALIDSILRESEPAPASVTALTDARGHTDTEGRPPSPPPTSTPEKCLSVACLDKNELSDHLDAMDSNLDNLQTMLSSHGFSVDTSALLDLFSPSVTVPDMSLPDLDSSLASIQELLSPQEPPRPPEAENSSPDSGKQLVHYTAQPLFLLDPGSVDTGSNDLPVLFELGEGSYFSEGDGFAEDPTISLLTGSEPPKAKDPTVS
# In short: as §1
# SPIC = molecular target: T2, SPIC (Homo sapiens, UniProt Q8N5J4 1-248); conditions: protein: recombinant; tags: N-terminal GST; dsDNA, one strand shown
# T2 sequence: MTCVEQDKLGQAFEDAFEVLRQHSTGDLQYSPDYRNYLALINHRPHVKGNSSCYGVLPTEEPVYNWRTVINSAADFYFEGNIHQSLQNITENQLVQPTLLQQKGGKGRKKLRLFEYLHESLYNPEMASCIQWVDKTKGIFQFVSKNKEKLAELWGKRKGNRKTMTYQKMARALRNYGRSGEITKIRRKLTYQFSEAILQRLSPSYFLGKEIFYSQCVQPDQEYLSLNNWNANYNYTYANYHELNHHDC
# In short: as §1
# ELF4 = ELF4 (Homo sapiens, UniProt Q99607 1-663); conditions: protein: recombinant; tags: N-terminal GST; dsDNA, one strand shown
# Sequence of ELF4 (Q99607 whole entry): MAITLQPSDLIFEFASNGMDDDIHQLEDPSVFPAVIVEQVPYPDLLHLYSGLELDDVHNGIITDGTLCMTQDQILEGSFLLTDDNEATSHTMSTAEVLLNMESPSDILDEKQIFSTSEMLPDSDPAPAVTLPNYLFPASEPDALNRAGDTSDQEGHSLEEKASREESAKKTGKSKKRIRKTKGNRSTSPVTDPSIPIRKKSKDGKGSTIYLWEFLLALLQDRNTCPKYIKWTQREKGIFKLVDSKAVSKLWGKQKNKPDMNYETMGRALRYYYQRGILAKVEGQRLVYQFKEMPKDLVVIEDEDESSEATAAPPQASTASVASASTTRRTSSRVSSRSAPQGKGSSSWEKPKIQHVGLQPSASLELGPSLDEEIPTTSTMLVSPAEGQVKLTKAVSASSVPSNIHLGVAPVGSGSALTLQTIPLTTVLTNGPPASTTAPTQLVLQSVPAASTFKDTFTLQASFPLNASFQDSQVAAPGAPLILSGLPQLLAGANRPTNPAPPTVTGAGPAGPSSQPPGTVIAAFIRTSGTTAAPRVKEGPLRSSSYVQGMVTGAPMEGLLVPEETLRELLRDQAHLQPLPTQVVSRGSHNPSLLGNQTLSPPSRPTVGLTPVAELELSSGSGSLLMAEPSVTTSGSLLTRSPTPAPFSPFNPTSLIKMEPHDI
# In short: as §1
# ELK4 = molecular target: T3, ELK4 (Homo sapiens, UniProt P28324-2 1-405); conditions: protein: recombinant; tags: N-terminal GST; dsDNA, one strand shown
# T3 sequence: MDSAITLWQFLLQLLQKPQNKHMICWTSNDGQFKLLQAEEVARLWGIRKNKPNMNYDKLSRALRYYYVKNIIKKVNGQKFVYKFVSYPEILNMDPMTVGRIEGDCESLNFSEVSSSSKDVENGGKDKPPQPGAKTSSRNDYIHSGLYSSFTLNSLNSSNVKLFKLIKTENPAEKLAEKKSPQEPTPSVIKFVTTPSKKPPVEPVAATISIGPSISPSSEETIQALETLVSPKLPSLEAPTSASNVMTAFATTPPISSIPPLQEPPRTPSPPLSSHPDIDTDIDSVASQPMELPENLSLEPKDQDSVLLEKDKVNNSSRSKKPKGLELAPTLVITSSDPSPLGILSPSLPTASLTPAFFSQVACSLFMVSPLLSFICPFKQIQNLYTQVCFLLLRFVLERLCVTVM
# In short: as §1
# ETV2 = molecular target: T4, ETV2 (Homo sapiens, UniProt O00321 1-342); conditions: protein: recombinant; tags: N-terminal GST; dsDNA, one strand shown
# T4 sequence: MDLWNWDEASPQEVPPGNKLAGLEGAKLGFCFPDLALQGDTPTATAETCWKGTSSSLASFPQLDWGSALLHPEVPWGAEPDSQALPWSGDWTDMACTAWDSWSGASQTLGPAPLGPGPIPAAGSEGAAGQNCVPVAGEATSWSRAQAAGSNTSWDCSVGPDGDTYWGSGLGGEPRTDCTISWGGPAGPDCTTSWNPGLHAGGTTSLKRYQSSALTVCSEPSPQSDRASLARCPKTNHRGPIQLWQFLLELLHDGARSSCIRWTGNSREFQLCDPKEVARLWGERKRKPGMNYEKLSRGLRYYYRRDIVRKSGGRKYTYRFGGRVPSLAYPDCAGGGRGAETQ
# In short: as §1
# ELF3 = molecular target: T5, ELF3 (Homo sapiens, UniProt P78545 1-371); conditions: protein: recombinant; tags: N-terminal GST; dsDNA, one strand shown
# T5 sequence: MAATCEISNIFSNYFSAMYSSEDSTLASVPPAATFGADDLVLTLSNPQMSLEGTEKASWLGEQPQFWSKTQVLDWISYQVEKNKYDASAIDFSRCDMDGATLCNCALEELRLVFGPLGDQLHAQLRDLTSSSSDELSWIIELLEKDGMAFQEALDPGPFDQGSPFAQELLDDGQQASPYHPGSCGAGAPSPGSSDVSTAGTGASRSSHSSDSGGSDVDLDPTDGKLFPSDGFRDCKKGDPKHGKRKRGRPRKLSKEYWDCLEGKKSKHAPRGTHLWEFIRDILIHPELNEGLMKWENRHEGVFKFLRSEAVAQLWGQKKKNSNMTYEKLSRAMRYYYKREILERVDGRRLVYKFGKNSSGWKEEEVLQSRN
# In short: as §1
# CRX = CRX (Homo sapiens, UniProt O43186 1-299); conditions: protein: recombinant; tags: N-terminal GST; dsDNA, one strand shown
# Sequence of CRX (O43186 whole entry): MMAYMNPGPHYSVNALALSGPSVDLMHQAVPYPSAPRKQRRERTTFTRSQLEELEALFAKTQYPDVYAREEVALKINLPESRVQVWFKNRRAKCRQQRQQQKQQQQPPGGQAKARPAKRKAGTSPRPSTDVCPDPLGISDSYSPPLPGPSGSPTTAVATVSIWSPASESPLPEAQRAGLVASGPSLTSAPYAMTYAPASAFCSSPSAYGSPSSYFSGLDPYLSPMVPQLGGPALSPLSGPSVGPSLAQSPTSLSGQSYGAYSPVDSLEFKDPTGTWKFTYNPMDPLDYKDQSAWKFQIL
# In short: as §1
# ETV1 = ETV1 (Homo sapiens, UniProt P50549 1-477); conditions: protein: recombinant; tags: N-terminal GST; dsDNA, one strand shown
# Sequence of ETV1 (P50549 whole entry): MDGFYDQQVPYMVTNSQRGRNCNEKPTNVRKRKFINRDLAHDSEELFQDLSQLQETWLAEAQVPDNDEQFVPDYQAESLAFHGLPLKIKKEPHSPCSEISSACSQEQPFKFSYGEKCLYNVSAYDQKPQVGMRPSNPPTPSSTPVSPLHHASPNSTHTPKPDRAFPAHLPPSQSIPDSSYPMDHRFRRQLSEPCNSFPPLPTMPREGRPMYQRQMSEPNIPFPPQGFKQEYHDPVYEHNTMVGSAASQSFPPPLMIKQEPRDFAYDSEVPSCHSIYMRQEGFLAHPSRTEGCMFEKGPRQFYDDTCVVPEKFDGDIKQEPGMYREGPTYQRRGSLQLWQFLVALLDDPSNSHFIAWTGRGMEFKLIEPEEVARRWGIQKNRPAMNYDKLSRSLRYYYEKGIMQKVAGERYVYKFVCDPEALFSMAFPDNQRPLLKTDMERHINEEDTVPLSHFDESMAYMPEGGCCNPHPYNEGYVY
# In short: as §1
# ERF = molecular target: T6, ERF (Homo sapiens, UniProt P50548 1-548); conditions: protein: recombinant; tags: N-terminal GST; dsDNA, one strand shown
# T6 sequence: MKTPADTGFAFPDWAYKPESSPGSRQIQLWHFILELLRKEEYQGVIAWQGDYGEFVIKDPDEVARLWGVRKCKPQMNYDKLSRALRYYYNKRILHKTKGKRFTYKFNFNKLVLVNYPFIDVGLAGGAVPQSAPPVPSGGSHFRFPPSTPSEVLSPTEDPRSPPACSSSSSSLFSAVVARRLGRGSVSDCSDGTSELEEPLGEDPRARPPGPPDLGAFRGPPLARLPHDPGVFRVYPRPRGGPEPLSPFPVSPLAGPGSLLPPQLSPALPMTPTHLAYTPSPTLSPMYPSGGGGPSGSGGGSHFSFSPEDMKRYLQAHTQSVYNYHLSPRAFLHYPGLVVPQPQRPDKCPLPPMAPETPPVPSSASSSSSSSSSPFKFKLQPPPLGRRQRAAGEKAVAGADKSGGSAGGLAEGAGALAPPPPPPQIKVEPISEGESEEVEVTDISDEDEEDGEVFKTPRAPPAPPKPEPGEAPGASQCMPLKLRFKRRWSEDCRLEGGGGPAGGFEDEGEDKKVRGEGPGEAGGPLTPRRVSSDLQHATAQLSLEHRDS
# In short: as §1
# ETV3L = molecular target: T7, ETV3L (Homo sapiens, UniProt Q6ZN32 1-361); conditions: protein: recombinant; tags: N-terminal GST; dsDNA, one strand shown
# T7 sequence: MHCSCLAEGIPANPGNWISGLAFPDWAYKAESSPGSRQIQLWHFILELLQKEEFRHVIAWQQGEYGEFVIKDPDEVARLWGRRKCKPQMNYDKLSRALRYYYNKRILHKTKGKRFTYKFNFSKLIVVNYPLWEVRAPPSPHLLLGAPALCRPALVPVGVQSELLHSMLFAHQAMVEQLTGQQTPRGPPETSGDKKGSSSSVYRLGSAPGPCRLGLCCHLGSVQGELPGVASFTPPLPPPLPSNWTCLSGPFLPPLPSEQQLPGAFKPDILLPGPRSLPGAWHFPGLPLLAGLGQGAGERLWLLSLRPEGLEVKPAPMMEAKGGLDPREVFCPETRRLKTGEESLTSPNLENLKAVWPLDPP
# In short: as §1
# ETS2 = molecular target: T8, ETS2 (Homo sapiens, UniProt P15036 1-469); conditions: protein: recombinant; tags: N-terminal GST; dsDNA, one strand shown
# T8 sequence: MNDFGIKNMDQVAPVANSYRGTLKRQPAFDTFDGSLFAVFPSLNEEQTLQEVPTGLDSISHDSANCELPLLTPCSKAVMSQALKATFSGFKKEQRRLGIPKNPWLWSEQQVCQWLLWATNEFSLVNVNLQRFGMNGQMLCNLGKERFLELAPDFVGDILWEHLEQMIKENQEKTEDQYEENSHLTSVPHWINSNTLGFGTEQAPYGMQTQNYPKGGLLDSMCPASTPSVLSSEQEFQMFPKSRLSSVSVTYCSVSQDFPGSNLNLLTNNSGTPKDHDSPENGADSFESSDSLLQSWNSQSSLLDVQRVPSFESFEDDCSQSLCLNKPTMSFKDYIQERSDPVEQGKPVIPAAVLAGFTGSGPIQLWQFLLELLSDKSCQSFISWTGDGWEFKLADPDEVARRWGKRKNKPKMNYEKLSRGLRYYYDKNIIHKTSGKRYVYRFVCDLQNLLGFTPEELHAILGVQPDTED
# In short: as §1
# SPDEF = molecular target: T9, SPDEF (Homo sapiens, UniProt O95238 1-335); conditions: protein: recombinant; tags: N-terminal GST; dsDNA, one strand shown
# T9 sequence: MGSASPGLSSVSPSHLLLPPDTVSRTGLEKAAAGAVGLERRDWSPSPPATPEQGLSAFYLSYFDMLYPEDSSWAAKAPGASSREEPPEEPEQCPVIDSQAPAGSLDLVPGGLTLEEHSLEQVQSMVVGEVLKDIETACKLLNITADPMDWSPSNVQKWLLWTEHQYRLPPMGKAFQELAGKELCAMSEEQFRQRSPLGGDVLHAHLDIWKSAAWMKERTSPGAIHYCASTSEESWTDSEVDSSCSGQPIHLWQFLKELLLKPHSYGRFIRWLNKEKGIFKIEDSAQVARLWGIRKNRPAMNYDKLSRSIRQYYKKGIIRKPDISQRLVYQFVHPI
# In short: as §1
# ETV7 = molecular target: T10, ETV7 (Homo sapiens, UniProt Q9Y603 1-341); conditions: protein: recombinant; tags: N-terminal GST; dsDNA, one strand shown
# T10 sequence: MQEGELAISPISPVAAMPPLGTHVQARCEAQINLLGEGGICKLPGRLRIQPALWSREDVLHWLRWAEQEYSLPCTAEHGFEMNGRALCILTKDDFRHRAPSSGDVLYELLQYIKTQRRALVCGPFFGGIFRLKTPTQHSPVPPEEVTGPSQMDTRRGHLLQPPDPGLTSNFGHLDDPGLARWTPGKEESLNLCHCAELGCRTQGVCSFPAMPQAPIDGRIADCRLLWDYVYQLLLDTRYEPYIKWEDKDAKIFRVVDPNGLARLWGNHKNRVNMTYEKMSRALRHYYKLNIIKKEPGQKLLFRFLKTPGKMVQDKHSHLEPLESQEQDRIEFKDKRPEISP
# In short: as §1
# ELF5 = molecular target: T11, ELF5 (Homo sapiens, UniProt Q9UKW6-2 1-255); conditions: protein: recombinant; tags: N-terminal GST; dsDNA, one strand shown
# T11 sequence: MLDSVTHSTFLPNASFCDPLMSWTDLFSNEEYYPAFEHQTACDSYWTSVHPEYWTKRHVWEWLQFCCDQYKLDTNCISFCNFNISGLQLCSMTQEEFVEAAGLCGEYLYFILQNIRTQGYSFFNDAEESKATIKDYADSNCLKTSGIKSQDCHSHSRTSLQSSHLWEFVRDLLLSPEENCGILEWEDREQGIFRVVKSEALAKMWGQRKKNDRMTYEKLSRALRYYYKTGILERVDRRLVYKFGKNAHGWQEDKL
# In short: as §1
# ETV3 = molecular target: T12, ETV3 (Homo sapiens, UniProt P41162-2 1-143); conditions: protein: recombinant; tags: N-terminal GST; dsDNA, one strand shown
# T12 sequence: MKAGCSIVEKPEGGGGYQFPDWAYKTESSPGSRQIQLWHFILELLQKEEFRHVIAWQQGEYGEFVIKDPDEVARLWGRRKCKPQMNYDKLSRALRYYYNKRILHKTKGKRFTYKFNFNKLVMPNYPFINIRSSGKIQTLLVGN
# In short: as §1
# ETV6 = ETV6 (Homo sapiens, UniProt P41212 1-452); conditions: protein: recombinant; tags: N-terminal GST; dsDNA, one strand shown
# Sequence of ETV6 (P41212 whole entry): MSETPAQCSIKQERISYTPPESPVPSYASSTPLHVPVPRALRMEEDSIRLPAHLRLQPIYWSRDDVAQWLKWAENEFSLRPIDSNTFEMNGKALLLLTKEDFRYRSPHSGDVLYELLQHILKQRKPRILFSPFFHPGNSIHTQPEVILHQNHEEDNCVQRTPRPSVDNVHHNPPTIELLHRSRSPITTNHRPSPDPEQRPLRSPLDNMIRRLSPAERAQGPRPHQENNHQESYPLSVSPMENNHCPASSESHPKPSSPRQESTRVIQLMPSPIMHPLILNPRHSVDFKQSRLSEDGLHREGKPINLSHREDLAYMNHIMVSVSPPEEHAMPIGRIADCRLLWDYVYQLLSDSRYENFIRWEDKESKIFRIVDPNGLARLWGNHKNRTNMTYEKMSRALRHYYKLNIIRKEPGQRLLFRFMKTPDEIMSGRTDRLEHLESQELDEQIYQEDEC
# In short: as §1
sequence,measurement,setting,value
TCTGAA,binding signal,FEV,"1.21 fold enrichment (6-mer frequency, TF over GST control)"
same,binding signal,ETV5,"1.09 fold enrichment (6-mer frequency, TF over GST control)"
same,binding signal,HSF1,"1.23 fold enrichment (6-mer frequency, TF over GST control)"
same,binding signal,SPIC,"1.2 fold enrichment (6-mer frequency, TF over GST control)"
same,binding signal,ELF4,"1.2 fold enrichment (6-mer frequency, TF over GST control)"
same,binding signal,ELK4,"1.14 fold enrichment (6-mer frequency, TF over GST control)"
same,binding signal,ETV2,"1.17 fold enrichment (6-mer frequency, TF over GST control)"
same,binding signal,ELF3,"1.18 fold enrichment (6-mer frequency, TF over GST control)"
same,binding signal,CRX,"1.21 fold enrichment (6-mer frequency, TF over GST control)"
same,binding signal,ETV1,"1.21 fold enrichment (6-mer frequency, TF over GST control)"
same,binding signal,ERF,"1.27 fold enrichment (6-mer frequency, TF over GST control)"
same,binding signal,ETV3L,"1.15 fold enrichment (6-mer frequency, TF over GST control)"
same,binding signal,ETS2,"1.27 fold enrichment (6-mer frequency, TF over GST control)"
same,binding signal,SPDEF,"1.23 fold enrichment (6-mer frequency, TF over GST control)"
same,binding signal,ETV7,"1.07 fold enrichment (6-mer frequency, TF over GST control)"
same,binding signal,ELF5,"1.07 fold enrichment (6-mer frequency, TF over GST control)"
same,binding signal,ETV3,"1.09 fold enrichment (6-mer frequency, TF over GST control)"
same,binding signal,ETV6,"1.16 fold enrichment (6-mer frequency, TF over GST control)"

# From PMC7862700, “An all-to-all approach to the identification of sequence-specific readers for epigenetic DNA modifications on cytosine”
